Calls of active or inactive are those of the source. Unless noted, how the calls were made is not given here.
Experiments:
[1] = tested on: Wnt5a (protein binding on small-molecule microarray); test: Wnt5a binders on small-molecule microarray, primary screen, biophysical, 635/667 nm fluorescence (AID 1142); conditions: 635 nm fluorescence, higher = more signal;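 further: fluorescence read at 667 nm with signal to noise per printed feature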
[2] = cell viability in Huh7 cells, primary screen, cytotoxicity control for HCV replication inhibitor project, CellTiter-Glo luminescence, basal, 48 h (AID 1143); conditions: Huh7 HCV replicon, higher = more signal, called active from +8 up or from −8 down;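 further: Huh7 hepatoma cells carrying a hepatitis C replication reporter with no stimulus; test concentration not given here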
[3] = P. aeruginosa biofilm formation inhibitors, primary screen, PAO1 strain, BacTiter-Glo luminescence, LB-PBS (AID 1144); conditions: 12 h, higher = more signal
[4] = CREB reporter modulators without forskolin, primary screen, cell-based, PC12, CRE-LacZ reporter, unstimulated (AID 1145); conditions: no forskolin, luminescence, 4.5 h, higher = more signal, called active from +8 up or from −8 down
[5] = CREB reporter modulators under forskolin, primary screen, cell-based, PC12, CRE-LacZ reporter, forskolin-stimulated (AID 1146); conditions: luminescence, 4.5 h, higher = more signal, called active from +8 up or from −8 down;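 further: PC12 cells with 6xCRE LacZ reporter stimulated by forskolin 10 µM; beta-galactosidase reporter signal reflecting CREB driven transcription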
[6] = molecular target: Streptavidin (Streptomyces avidinii) (UniProt P22629); test: streptavidin binders on small-molecule microarray, primary screen, artefact control for SMM compound annotation, biophysical, 635/667 nm fluorescence (AID 1147); conditions: streptavidin binding, higher = more signal;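 further: signal reflects streptavidin binding to arrayed compounds as a control protein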
[7] = small-molecule binders of probe aInhba, primary screen, biochemical, small-molecule microarray, 635/667 nm fluorescence (AID 1148); conditions: higher = more signal;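 further: score merges 667nm spot fluorescence with signal-to-noise for antibody binding to printed compounds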
[8] = molecular target: Torsin-1A (Homo sapiens) (UniProt O14656); test: torsin A binders from cell lysate, primary screen, small-molecule microarray, wild-type, 635/667 nm (AID 1149); conditions: COS7 hTOR1A-WT lysate, 635 nm fluorescence, higher = more signal
[9] = molecular target: Torsin-1A (Homo sapiens) (UniProt O14656); test: small-molecule binders of mutant TOR1A in lysate, primary screen, cell lysate, small-molecule microarray, COS7 lysate, 635/667 nm fluorescence (AID 1150); conditions: COS7 hTOR1A mutant lysate, 635 nm fluorescence, higher = more signal;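 further: score pools 667 nm emission and signal to noise measuring lysate protein binding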
[10] = tested on: Sonic hedgehog protein (Shh); test: small-molecule binders of Shh protein, primary screen, biochemical, small-molecule microarray, 635/667 nm fluorescence (AID 1151); conditions: small-molecule microarray binding, 635 nm fluorescence; higher = more signal;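 further: Shh protein binding to compounds spotted on small-molecule microarray slides; score combines spot fluorescence intensity with signal-to-noise across triplicate slides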
[11] = E. coli DRC41 culture turbidity changes, primary screen, E. coli filamentation inducer project, strain DRC41, OD650, 48 h (AID 1152);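 further: E. coli MC1000 strain DRC41 lacking acrAB efflux pump and sulA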; conditions: E. coli DRC41 (acrAB sulA), higher = more signal, called active from +8 up or from −8 down
[12] = small-molecule binders of probe aLefty1, primary screen, biochemical, small-molecule microarray, 635/667 nm fluorescence (AID 1153); conditions: higher = more signal;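 further: score merges spot fluorescence with signal-to-noise ratio from the scanned slide images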
[13] = PSAC antagonists in infected red cells, primary screen, cell-based, P. falciparum Indochina, OD700, 1 h (AID 1154); conditions: P. falciparum Indochina infected RBC osmotic lysis, higher = more signal, called active from +8 up or from −8 down
[14] = PSAC antagonists in infected red cells, primary screen, cell-based, P. falciparum Indochina, OD700, 2 h (AID 1155);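 further: lysis reports solute entry through the parasite surface anion channel PSAC; channel blockers reduce lysis of infected cells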; conditions: P. falciparum Indochina infected erythrocytes, osmotic lysis OD700; higher = more signal, called active from +8 up or from −8 down
[15] = osmotic lysis modulators in infected erythrocytes, primary screen, PSAC antagonist project, cell-based, P. falciparum Indochina, OD700, 3 h (AID 1156); conditions: higher = more signal, called active from +8 up or from −8 down
[16] = PSAC antagonists in infected red cells, primary screen, cell-based, P. falciparum Indochina, OD700, 18 h (AID 1157); conditions: P. falciparum Indochina infected erythrocytes, osmotic lysis OD700, 18 h; higher = more signal, called active from +8 up or from −8 down
[17] = modulators of S6 phosphorylation in cells, primary screen, cell-based, A549, cytoblot, luminescence, serum-stimulated (AID 1158); conditions: A549 phospho-S6 cytoblot, 5 h, higher = more signal;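 further: serum-stimulated A549 lung adenocarcinoma cells; signal is phosphorylated S6 detected by cytoblot immunostaining with HRP secondary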
[18] = molecular target: NADPH oxidase 2 (Homo sapiens) (UniProt P04839); test: NOX2-dependent H2O2 signal modulators, primary screen, NOX inhibitor project, cell-based, HEK293-NOX2, PMA-stimulated, Amplex Red fluorescence (AID 1159); conditions: 45 min, higher = more signal, called active from +8 up or from −8 down; further: test concentration not given here
[19] = molecular target: NADPH oxidase 4 (Homo sapiens) (UniProt Q9NPH5); test: NOX4-dependent H2O2 signal modulators, primary screen, NOX inhibitor project, cell-based, HEK293-NOX4, tetracycline-induced, Amplex Red fluorescence (AID 1160); conditions: 45 min, higher = more signal, called active from +8 up or from −8 down
[20] = molecular target: NADPH oxidase 5 (Homo sapiens) (UniProt Q96PH1); test: NOX5-dependent H2O2 signal modulators, primary screen, NOX inhibitor project, cell-based, HEK293-NOX5, Amplex Red fluorescence (AID 1161); conditions: HEK293-NOX5, ionomycin, 45 min, higher = more signal
Chain of NADPH oxidase 5 (Homo sapiens) (Q96PH1 whole entry, looked up): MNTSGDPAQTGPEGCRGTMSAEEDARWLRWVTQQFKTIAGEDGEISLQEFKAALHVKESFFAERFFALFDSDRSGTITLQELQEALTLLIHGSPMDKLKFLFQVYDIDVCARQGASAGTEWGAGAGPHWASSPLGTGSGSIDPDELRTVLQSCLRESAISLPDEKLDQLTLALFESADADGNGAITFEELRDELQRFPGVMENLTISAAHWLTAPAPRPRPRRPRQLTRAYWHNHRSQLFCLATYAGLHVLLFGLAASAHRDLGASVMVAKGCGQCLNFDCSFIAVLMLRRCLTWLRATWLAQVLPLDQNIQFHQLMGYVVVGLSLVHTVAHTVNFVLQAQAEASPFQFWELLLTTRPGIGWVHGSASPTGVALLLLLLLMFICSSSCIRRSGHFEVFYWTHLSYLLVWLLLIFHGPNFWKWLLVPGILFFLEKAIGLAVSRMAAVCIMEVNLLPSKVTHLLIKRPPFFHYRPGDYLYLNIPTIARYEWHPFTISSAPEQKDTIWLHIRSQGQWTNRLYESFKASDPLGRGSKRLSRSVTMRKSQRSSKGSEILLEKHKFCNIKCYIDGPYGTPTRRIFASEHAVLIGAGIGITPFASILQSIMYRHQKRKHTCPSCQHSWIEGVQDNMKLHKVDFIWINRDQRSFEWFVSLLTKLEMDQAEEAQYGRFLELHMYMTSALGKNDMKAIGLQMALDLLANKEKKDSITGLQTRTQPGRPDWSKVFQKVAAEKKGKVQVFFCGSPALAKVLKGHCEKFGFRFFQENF

Chain of NADPH oxidase 2 (Homo sapiens) (P04839 whole entry, looked up): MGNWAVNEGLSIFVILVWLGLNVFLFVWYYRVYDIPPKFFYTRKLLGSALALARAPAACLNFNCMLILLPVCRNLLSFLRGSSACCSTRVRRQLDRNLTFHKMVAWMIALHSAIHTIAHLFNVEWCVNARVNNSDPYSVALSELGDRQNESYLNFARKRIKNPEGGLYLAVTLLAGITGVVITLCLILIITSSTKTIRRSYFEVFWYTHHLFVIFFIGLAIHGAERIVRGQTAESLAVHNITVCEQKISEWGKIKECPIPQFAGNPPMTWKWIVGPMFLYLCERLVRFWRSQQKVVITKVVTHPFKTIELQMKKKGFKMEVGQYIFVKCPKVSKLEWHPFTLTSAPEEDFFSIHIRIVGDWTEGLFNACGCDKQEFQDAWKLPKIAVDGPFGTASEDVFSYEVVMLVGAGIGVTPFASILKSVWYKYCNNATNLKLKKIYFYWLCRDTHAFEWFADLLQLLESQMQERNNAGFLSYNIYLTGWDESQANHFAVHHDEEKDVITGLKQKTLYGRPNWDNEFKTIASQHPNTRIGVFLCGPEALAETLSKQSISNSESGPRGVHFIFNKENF
Chain of NADPH oxidase 4 (Homo sapiens) (Q9NPH5 whole entry, looked up): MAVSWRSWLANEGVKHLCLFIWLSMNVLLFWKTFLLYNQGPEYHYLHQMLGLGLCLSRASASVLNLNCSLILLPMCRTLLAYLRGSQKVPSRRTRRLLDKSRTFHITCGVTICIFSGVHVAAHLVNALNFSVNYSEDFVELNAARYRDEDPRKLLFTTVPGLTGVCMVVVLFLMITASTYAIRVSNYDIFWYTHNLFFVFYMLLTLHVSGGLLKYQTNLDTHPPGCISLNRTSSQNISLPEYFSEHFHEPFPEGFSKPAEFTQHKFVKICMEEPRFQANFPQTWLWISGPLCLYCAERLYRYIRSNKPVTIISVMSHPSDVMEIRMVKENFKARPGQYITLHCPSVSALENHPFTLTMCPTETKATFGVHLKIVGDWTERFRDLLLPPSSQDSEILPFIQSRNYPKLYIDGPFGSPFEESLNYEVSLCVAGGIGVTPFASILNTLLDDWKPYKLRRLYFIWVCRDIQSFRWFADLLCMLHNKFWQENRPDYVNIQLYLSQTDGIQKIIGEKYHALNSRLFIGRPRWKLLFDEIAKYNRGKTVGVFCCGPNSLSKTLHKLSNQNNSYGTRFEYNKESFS
Chain of Streptavidin (Streptomyces avidinii) (P22629 whole entry, looked up): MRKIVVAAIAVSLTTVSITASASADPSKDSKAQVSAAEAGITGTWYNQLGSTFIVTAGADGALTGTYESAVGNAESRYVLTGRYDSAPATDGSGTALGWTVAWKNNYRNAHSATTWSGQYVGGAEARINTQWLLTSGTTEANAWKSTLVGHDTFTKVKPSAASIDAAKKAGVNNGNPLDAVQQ
Chain of Torsin-1A (Homo sapiens) (O14656 whole entry, looked up): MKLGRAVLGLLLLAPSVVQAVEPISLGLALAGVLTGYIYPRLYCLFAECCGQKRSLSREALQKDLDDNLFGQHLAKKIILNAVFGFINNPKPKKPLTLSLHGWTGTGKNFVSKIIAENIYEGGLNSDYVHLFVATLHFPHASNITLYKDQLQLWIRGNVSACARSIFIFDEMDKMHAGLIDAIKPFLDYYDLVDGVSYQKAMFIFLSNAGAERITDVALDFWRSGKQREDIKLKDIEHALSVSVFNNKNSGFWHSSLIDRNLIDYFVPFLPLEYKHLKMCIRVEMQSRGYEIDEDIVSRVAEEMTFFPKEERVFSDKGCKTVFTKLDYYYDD

Structure (SMILES) | composite z-score [1] | z-score [2] | z-score [3] | z-score [4] | z-score [5] | composite z-score [6] | composite z-score [7] | composite z-score [8] | composite z-score [9] | composite z-score [10] | z-score [11] | composite z-score [12] | z-score [13] | z-score [14] | z-score [15] | z-score [16] | z-score [17] | z-score [18] | z-score [19] | z-score [20]
C[C@H]1CC[C@H]2C(=O)O[C@H](CO)CN2[C@@H]1c1ccc(Br)cc1 | 0.0217 | -0.98 (inactive) | -1.38 (inactive) | -0.557 (inactive) | -0.816 (inactive) | 0.0279 | -0.202 | 0.345 | -0.363 | -0.0013 | -0.0016 (inactive) | 0.0012 | 1.51 (inactive) | 0.939 (inactive) | 0.0454 (inactive) | 0.49 (inactive) | -0.337 | -0.431 (inactive) | -0.191 (inactive) | -0.489
CC(C)=CCCC(C)=CCON=C1[C@H]2CCn3c(=O)n(-c4ccccc4)c(=O)n3[C@H]2[C@H](O)[C@@H]2O[C@H]12 | 0.0694 | -1.7 (inactive) | -0.044 (inactive) | -0.473 (inactive) | -0.271 (inactive) | 1.07 | 0.0319 | 1.02 | 0.413 | 1.38 | -0.484 (inactive) | 0.688 | 4.93 (inactive) | 0.635 (inactive) | 2.07 (inactive) | 0.695 (inactive) | 0.897 | 0.856 (inactive) | 0.577 (inactive) | -0.799
C[C@@H]1CC[C@H]2C(=O)OC(CN3C(=O)c4ccccc4C3=O)CN2[C@H]1c1ccc(Br)cc1 (stereo not given in full) | -0.0102 | 0.135 (inactive) | 0.447 (inactive) | 1.19 (inactive) | -0.841 (inactive) | 0.942 | -0.045 | -0.0288 | 0.396 | -0.365 | 0.634 (inactive) | 0.0315 | 3.61 (inactive) | 0.63 (inactive) | -0.694 (inactive) | 0.246 (inactive) | 0.134 | 0.371 (inactive) | 0.182 (inactive) | -0.055
CCOC(=O)CCN1C(=O)[C@H]2[C@H]3[C@H](O)[C@H](O)CC(=NO[C@@H]4O[C@H](CO)[C@@H](O)[C@H](O)[C@H]4O)[C@H]3CC[C@H]2C1=O | -0.167 | 0.38 (inactive) | 0.132 (inactive) | 0.241 (inactive) | 0.497 (inactive) | -0.0432 | -0.05 | 0.629 | 0.307 | 0.493 | 0.131 (inactive) | 0.493 | -0.266 (inactive) | -0.163 (inactive) | -0.788 (inactive) | -0.0643 (inactive) | 0.199 | 0.444 (inactive) | 0.451 (inactive) | -0.9
O=C1[C@H]2[C@H]3[C@H](O)[C@H](O)CC(=NOCc4ccccc4)[C@@H]3CC[C@H]2C(=O)N1c1cccc(Oc2ccccc2)c1 | -0.0001 | -0.558 (inactive) | 1.31 (inactive) | -0.658 (inactive) | 0.0169 (inactive) | 0.0831 | -0.024 | 0.186 | 0.0495 | 1.03 | 1.16 (inactive) | 0.082 | 2.88 (inactive) | 1.72 (inactive) | 1.19 (inactive) | 0.845 (inactive) | -0.116 | -1.11 (inactive) | 0.735 (inactive) | -1.18
CCN1C(=O)[C@H]2[C@H]3[C@H](O)[C@H](O)CC(=NOCC[C@@H]4C=C[C@H](OC(C)=O)[C@@H](COC(C)=O)O4)[C@@H]3CC[C@H]2C1=O | 0.0885 | -0.0735 (inactive) | 0.857 (inactive) | 0.0757 (inactive) | 0.313 (inactive) | -0.0034 | -0.109 | 0.014 | 0.296 | 0.55 | -0.405 (inactive) | -0.125 | 0.422 (inactive) | 0.329 (inactive) | -0.376 (inactive) | 0.44 (inactive) | -0.401 | 0.0899 (inactive) | -0.0656 (inactive) | 0.859
CO[C@H]1COC(=O)[C@H](CCSC)NC(=O)CC=C[C@@H](C)[C@H](OC)COC(=O)[C@@H](OCc2ccccc2)C=C[C@@H]1C | 0.211 | -1.45 (inactive) | -0.128 (inactive) | -0.0638 (inactive) | 0.74 (inactive) | -0.0966 | -0.101 | 1.78 | 0.732 | 1.9 | 0.319 (inactive) | -0.173 | 0.463 (inactive) | 0.191 (inactive) | 1.17 (inactive) | 0.367 (inactive) | -0.378 | 0.167 (inactive) | 0.25 (inactive) | -0.911
CON=C1c2cc(OC)ccc2O[C@H](c2cccc(OC)c2)[C@H]1O | -0.038 | -3.45 (inactive) | -0.243 (inactive) | -0.0731 (inactive) | -0.206 (inactive) | 0.431 | -0.016 | 0.195 | 0.517 | 0.755 | 0.788 (inactive) | -0.0061 | 3.04 (inactive) | 0.72 (inactive) | -0.241 (inactive) | 0.245 (inactive) | 0.686 | -0.837 (inactive) | -0.406 (inactive) | -0.175

— PubChem BioAssay
